The values that follow come from PubChem BioAssay.

Activity calls are given as the source filed them. Unless noted, no rule for the calls is given here.

A short description of one test: inhibitors of Cryptococcus chitosan production, flow cytometry, Cibacron Brilliant Red staining (AID 1347148).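 Also: compound exposure lasted three days at 37 degrees C.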 To be noted: Cryptococcus neoformans chitosan, stronger effect = lower value; at 99.1 µM unless noted. Background: A flow cytometer gives signals particle by particle.
Consider `CC1=NS(=O)(=O)c2cc(Cl)ccc2N1`, for which the fold fluorescence was 4.83 [at 216.8 µM] (inactive).

Consider `CC1=C(/C=C/C(C)=C/C=C/C(C)=C/C(=O)O)C(C)(C)CCC1`, for which the fold fluorescence was 4.11 [at 10 µM] (inactive). With `CCCCNc1cc(C(=O)O)cc(S(N)(=O)=O)c1Oc1ccccc1`, the fold fluorescence is 4.08 [at 137.2 µM] (inactive). On to `CCOC(=O)C1=C(C)NC(C)=C(C(=O)OC)C1c1cccc([N+](=O)[O-])c1` (configuration not stated), for which the fold fluorescence was 5.19 [at 138.7 µM] (inactive). Consider `COc1ccc(Cl)cc1C(=O)NCCc1ccc(S(=O)(=O)NC(=O)NC2CCCCC2)cc1`, for which the fold fluorescence is 3.32 [at 101.2 µM] (inactive). As to `COCCOC(=O)C1=C(C)NC(C)=C(C(=O)OC(C)C)C1c1cccc([N+](=O)[O-])c1` (configuration not stated), the fold fluorescence is 6.04 [at 119.5 µM] (inactive).

The next test in a line: modifiers of HSF1 nuclear foci, imaging, Selleck Cancer Library (AID 1347162; in the data active = plate-normalised HSF1 focus index below about 0.46). To be noted: human cells, at 10 µM; SSMD: measured here: HSF1 foci SSMD mean; cell count: measured here: cell number; plate-normalised HSF1 focus index: stronger effect = lower value.
`O=C1c2c(O)ccc(O)c2C(=O)c2c(NCCNCCO)ccc(NCCNCCO)c21`: the plate-normalised HSF1 focus index is 0.898 (inactive), the cell count turned out to be 7320 and the SSMD is -1.6. As to `CC(C)C(=O)Nc1ccc([N+](=O)[O-])c(C(F)(F)F)c1`, the plate-normalised HSF1 focus index was 1.06 (inactive), the cell count was found to be 6660 and the SSMD is 1.17.

As for `O=C(O)CCCc1ccccc1`, the plate-normalised HSF1 focus index was 1.14 (inactive), the SSMD amounted to 2.46 and the cell count came to 7000.

The nature of a further test: phospholipid biosynthesis inhibitors in animal cells, primary screen, cell-based, LOPAC library, screen 4 (AID 1347384). The note with it: phospholipid biosynthesis inhibition screen, at 10 µM.
Regarding `CC12CC3CC(C)(C1)CC(N)(C3)C2`, the result was inactive. With `CC(=O)OCC(CCn1cnc2cnc(N)nc21)COC(C)=O`, the molecule was classed as inactive. Take `CC1=NS(=O)(=O)c2cc(Cl)ccc2N1`: the result was inactive.

As to `NCCc1ccc(O)c(O)c1`, the result was inactive.

On to `CN=C(NC#N)NCCSCc1nc[nH]c1C`, for which the molecule was classed as inactive. `CC1COc2c(N3CCN(C)CC3)c(F)cc3c(=O)c(C(=O)O)cn1c23` (configuration not stated): the call was inactive. For `O=C(C1CCCCC1)N1CC(=O)N2CCc3ccccc3C2C1` (configuration not stated), the call was inactive.

In the case of `CC1=C(/C=C/C(C)=C/C=C/C(C)=C/C(=O)O)C(C)(C)CCC1`, the result was inactive. With `CCCCNc1cc(C(=O)O)cc(S(N)(=O)=O)c1Oc1ccccc1`, the molecule was classed as inactive. The same measure, in the same setting: the entry for `O=c1[nH]cnc2[nH]ncc12` is “inactive”; for `O=C1c2c(O)ccc(O)c2C(=O)c2c(NCCNCCO)ccc(NCCNCCO)c21` it is “inactive”. With `CC(C)C(=O)Nc1ccc([N+](=O)[O-])c(C(F)(F)F)c1`, the result was inactive. On the same count and under the same terms, as for `NS(=O)(=O)c1cc2c(cc1Cl)NCNS2(=O)=O`, the entry is “inactive”; as for `CCOC(=O)C1=C(C)NC(C)=C(C(=O)OC)C1c1cccc([N+](=O)[O-])c1` (configuration not stated), “inactive”. With `COc1ccccc1OCCNCC(O)COc1cccc2[nH]c3ccccc3c12` (configuration not stated), the outcome was inactive.

On to `NNCCc1ccccc1`, for which the call was inactive. For `CC(C)Cc1ccc(C(C)C(=O)O)cc1` (configuration not stated), the outcome was inactive. Regarding `N[C@@H]1CONC1=O`, the molecule was classed as inactive. With `CCN(Cc1ccncc1)C(=O)C(CO)c1ccccc1` (configuration not stated), the molecule was called inactive. Regarding `CC(C[N+](C)(C)C)OC(N)=O` (configuration not stated), the molecule was classed as inactive. For `COc1ccc(Cl)cc1C(=O)NCCc1ccc(S(=O)(=O)NC(=O)NC2CCCCC2)cc1`, the molecule was classed as inactive.

`COCCOC(=O)C1=C(C)NC(C)=C(C(=O)OC(C)C)C1c1cccc([N+](=O)[O-])c1` (configuration not stated): the molecule was classed as inactive.
